# Measured values: PubChem BioAssay
# For part of these data: Measured potencies and affinities stand elsewhere. The source made the active and inactive calls.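 The calls were made as follows, unless noted: active = fitted half-maximal concentration within 10 nM to 100 µM, steepness 0.5 to 2, significant signal drop, low assay interference; inactive = the rest.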
# Tests used:
# [1] = target: Cell division control protein 42 homolog (Homo sapiens) (UniProt P60953); assay: activated mutant Cdc42 GTP-binding inhibitors, dose response, biochemical, multiplex bead flow cytometry, Bodipy-FL-GTP (AID 1333;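 active = fitted half-maximal concentration within the tested dose range, moderate curve steepness, a statistically real signal drop, and little compound fluorescence or tag-binding interference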)
# Cell division control protein 42 homolog (Homo sapiens), sequence (P60953 whole entry, looked up): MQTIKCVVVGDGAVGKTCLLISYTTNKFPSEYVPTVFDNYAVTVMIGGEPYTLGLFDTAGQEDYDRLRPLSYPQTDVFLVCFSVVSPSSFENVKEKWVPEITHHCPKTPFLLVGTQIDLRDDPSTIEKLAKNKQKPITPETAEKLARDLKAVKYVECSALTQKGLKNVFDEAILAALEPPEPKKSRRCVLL
# [2] = target: Cell division control protein 42 homolog (Homo sapiens) (UniProt P60953); assay: wildtype Cdc42 GTP-binding inhibitors, dose response, biochemical, multiplex bead flow cytometry, Bodipy-FL-GTP (AID 1334;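 active = fitted half-maximal concentration within the tested range, moderate curve steepness, significant signal drop, and little compound fluorescence or bead-linkage interference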); conditions: bead-based flow cytometry, Bodipy-FL-GTP binding to GST-Cdc42; at 100 µM (top of the series) unless noted
# [3] = target: GTPase HRas (Homo sapiens) (UniProt P01112); assay: inhibitors of GTP binding to wildtype Ras, dose response, biochemical, multiplex bead flow cytometry (AID 1335); conditions: bead-based flow cytometry, Bodipy-GTP binding to GST-Ras; at 100 µM (top of the series) unless noted
# GTPase HRas (Homo sapiens), sequence (P01112 whole entry, looked up): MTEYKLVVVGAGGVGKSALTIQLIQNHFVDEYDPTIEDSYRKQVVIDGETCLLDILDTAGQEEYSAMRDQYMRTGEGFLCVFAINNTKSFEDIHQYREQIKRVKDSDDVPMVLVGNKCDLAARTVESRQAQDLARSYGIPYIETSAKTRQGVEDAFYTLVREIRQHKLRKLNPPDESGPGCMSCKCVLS
# [4] = test system: Ras-related protein Rab-7a (dog), GTP binding; assay: Rab7 GTP binding inhibitors, potency, dose response, biochemical, wildtype, multiplex bead flow cytometry (AID 1336; call rule not given here)
# [5] = target: Ras-related C3 botulinum toxin substrate 1 (Homo sapiens) (UniProt P63000); assay: wildtype Rac1 GTP binding inhibitors, dose response, biochemical, multiplex bead flow cytometry (AID 1340;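 active = dose curve with midpoint inside tested range, moderate steepness, plateau gap beyond fit error, low compound glow and bead-link interference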); conditions: GST-Rac1 beads, Bodipy-FL-GTP binding; at 100 µM (top of the series) unless noted
# [6] = target: GTPase HRas (Homo sapiens) (UniProt P01112); assay: activated Ras mutant GTP binding inhibitors, dose response, biochemical, multiplex bead flow cytometry (AID 1341;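 active = dose-response curve with midpoint inside the tested range, moderate steepness, significant amplitude and little compound fluorescence or bead-attachment interference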;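 also: GST-tagged constitutively activated Ras mutant immobilized on beads and multiplexed with other GTPases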)
SMILES,outcome [1],"fluorescence, percent of control (lower = inhibition) [2] [%]","GTP binding, percent of control [3] [%]",outcome [4],"GTP binding signal, raw median fluorescence (lower = inhibition) (MCF (arbitrary fluorescence units)) [5]",outcome [6]
Cc1ccc(/C=N/N(C)C2=NS(=O)(=O)c3ccccc32)o1,inactive,27.1,57.3,inactive,132,inactive
COc1ccc(S(=O)(=O)N2CCOCC2)cc1C(=O)Nc1nc2ccccc2s1,inactive,46.1,55.9,inactive,153,inactive
Cn1nnc(NC(=S)NC(=O)c2ccc(-c3ccc(Br)cc3)o2)n1,inactive,30.7,75.4,inactive,132,inactive
COc1cccc(NC(=O)CSc2nc3c([nH]c4ccccc43)c(=O)n2C)c1,inactive,42.8,92.1,inactive,293,inactive
O=C(CN1C(=O)S/C(=C/c2cccnc2)C1=O)N1CCOCC1,inactive,54.1,68.5,inactive,221,inactive
COc1ccc(S(=O)(=O)Cc2ccc(C(=O)N3CCN(c4cccc(C)c4C)CC3)o2)cc1,inactive,41.5,62.1,inactive,171,inactive
COc1cc(/C=C2\SC(=Nc3ccc(O)cc3)NC2=O)cc(OC)c1O,inactive,36.9,79.8,inactive,267,inactive
Cc1nnc(SCCN2CCOCC2)c2nn(-c3ccccc3F)c(C)c12,inactive,48.5,61.1,inactive,196,inactive
COc1ccc(S(=O)(=O)n2oc(=O)cc2-c2ccccc2)cc1,inactive,42.2,90.8,inactive,248,inactive
COc1ccccc1Oc1ccccc1C(=O)O,inactive,100,239,inactive,271,inactive
O=C(CSc1ccccc1)Nc1ccc(C(=O)Nc2cccc(O)c2)cc1,inactive,33.6,77.9,inactive,193,inactive
CS(=O)(=O)c1ccc(C(=O)OCc2nnc(-c3ccccc3)o2)cc1[N+](=O)[O-],inactive,22.4,81.7,inactive,259,inactive
NC(=O)COC(=O)c1cccc2c1-c1ccccc1C2=O,inactive,33.4,75,inactive,176,inactive
Cc1ccc(-n2nc3c(SCCN4CCOCC4)nnc(C)c3c2C)cc1,inactive,49,64.6,inactive,194,inactive
COc1cc(/C=N/NC(=O)C(Cc2c[nH]c3ccccc23)NC(=O)OCc2ccccc2)cc([N+](=O)[O-])c1O (stereo unspecified),inactive,29.6,74,inactive,208,inactive
Cc1cccc(CNc2nc(C)ccc2C(=O)O)c1,inactive,60.7,218,inactive,58,inactive

SMILES,outcome [1],"fluorescence, percent of control (lower = inhibition) [2] [%]","GTP binding, percent of control [3] [%]",outcome [4],"GTP binding signal, raw median fluorescence (lower = inhibition) (MCF (arbitrary fluorescence units)) [5]",outcome [6]
C=CCc1ccccc1OCc1cccc(C(=O)O)c1,inactive,78.7,99.3,inactive,56.1,inactive
O=C(CSc1ccc2nnc(-c3cccc(F)c3)n2n1)N1CCCc2ccccc21,inactive,37.7,83,inactive,209,inactive
Cc1cc(C)n2nc(SCCOc3ccc(F)cc3)nc2n1,inactive,42.7,78.4,inactive,166,inactive
NC1=NC(=O)/C(=C\c2ccc(O)c([N+](=O)[O-])c2)S1,inactive,26.8,58.3,inactive,116,inactive
Cc1ccc(C(=O)O)c(OCCc2c(C)cccc2C)n1,inactive,64.4,224,inactive,57,inactive
Nc1nn2c(-c3ccccc3)cc(=O)[nH]c2c1N=Nc1ccc(Br)cc1,inactive,27.4,78.1,inactive,197,inactive
O=C(Cn1cnc2c(nnn2Cc2ccccc2F)c1=O)NCC1CCCO1 (stereo unspecified),inactive,51.6,63.1,inactive,208,inactive
N#C/C(=C/c1ccc(-c2ccccc2)o1)c1nc(-c2cccs2)cs1,inactive,96.4,107,inactive,228,inactive
O=C(Nc1cccc(-c2ccc3nncn3n2)c1)c1ccco1,inactive,32.1,73,inactive,157,inactive
Cc1ccc(Nc2c(F)c(F)c(F)c(F)c2C(=O)O)c(C)c1,inactive,92.8,109,inactive,75.2,inactive
COc1ccc(OC)c(Nc2nc(-c3sc(N)nc3C)cs2)c1,inactive,32.7,72.6,inactive,179,inactive
CC(C)(C)C#CC(=O)c1ccc([N+](=O)[O-])cc1,inactive,37.9,196,inactive,49.6,inactive
O=C(O)c1cccnc1OCc1ccccc1,inactive,88.8,103,inactive,63.4,inactive
N#CCc1c(C#N)c(N)nc(N2CCN(C=O)CC2)c1C#N,inactive,33.7,75.4,inactive,170,inactive
O=C(CCc1nnc(-c2ccc3c(c2)OCO3)o1)N1CCC(c2ccc(F)cc2)C1 (stereo unspecified),inactive,36.1,88.1,inactive,303,inactive
